Screens (PubChem BioAssay)
In the library only some 3.6% were active in any assay of this set; here they are far more common.
D1 antag – blocks dopamine activation of the human D1 receptor | HEK293 TREx D1 cells, calcium flux, dopamine EC80; stronger effect = lower value | 360,000 compounds, 3.2% hits | activity change, negative = inhibition, % at 10 µM | P21728; in the data active means activity change below about -30%; further: on the % scale 0 is the no-effect control and ±100 the full control effect
Target sequence (P21728 whole entry, looked up): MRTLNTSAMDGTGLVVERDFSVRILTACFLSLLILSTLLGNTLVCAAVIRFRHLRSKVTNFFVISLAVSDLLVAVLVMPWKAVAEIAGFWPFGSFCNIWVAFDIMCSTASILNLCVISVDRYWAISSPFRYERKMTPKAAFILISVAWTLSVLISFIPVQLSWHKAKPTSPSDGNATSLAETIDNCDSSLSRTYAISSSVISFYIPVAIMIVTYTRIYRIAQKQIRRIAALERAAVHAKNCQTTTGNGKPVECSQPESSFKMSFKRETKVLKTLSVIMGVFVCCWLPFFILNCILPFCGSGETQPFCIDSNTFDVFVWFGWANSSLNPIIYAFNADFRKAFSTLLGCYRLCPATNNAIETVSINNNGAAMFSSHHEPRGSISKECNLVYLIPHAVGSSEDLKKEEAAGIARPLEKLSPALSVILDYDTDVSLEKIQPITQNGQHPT
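Antagonism measured as reduced calcium response to an EC80 dopamine addition following 180 s compound pre-read; cells were inducible HEK293 Trex D1 plated overnight at 30 C, read kinetically at 1 cycle/sec.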
LDHA block – LDHA (human) enzyme inhibition; purified LDHA, NADH/diaphorase-resazurin fluorescence; stronger effect = lower value; activity change, % (values are at about 110 or 230 µM); 480,000 compounds, 0.15% hits; in the data active means activity change below about -30%;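 further: plate controls were DMSO wells for no effect and wells without enzyme for full effect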
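Enzyme activity of human lactate dehydrogenase 5 (2 nM; 0.06 mM NADH, 0.2 mM pyruvate, 5 min, RT) is measured via a resazurin/diaphorase fluorescence readout of residual NADH.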
D1 agonist – agonists of human D1 dopamine receptor; AID 504660; activation, % at 2 µM; P21728; 360,000 compounds, 1% hits; HEK293 T-REx D1 cells, calcium flux, agonist mode; further: 0% is about no effect
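Inducible HEK293 T-REx D1 cells, force-coupled to calcium signalling, were plated at 4000 cells/well with tetracycline and held overnight at 30 C. After no-wash calcium dye loading, compound-evoked calcium rise over 180 s flagged agonists.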
TRHR agonist – activates the human TRH receptor; P34981; TRHR cells, calcium flux fluo-8, FDSS agonist mode; activation, % at 2 µM; 360,000 compounds, 0.18% hits; AID 493084; further: 0% is about no effect
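TRHR-expressing cells, plated overnight in medium with 10% serum, were loaded with fluo-8 calcium dye at room temperature. After a 10 s baseline, library compound was pin-added and calcium release was recorded kinetically (ex 480/em 530) as agonist response.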
D1 PAM – enhances dopamine response at the human D1 receptor. AID 504651. HEK293 TREx D1 cells, calcium flux, dopamine EC20 potentiation. potentiation, % at 10 µM. 360,000 compounds, 0.036% hits; in the data active means potentiation above about 30%; further: 0% is about no effect
TRHR enhancer – allosterically enhances the human TRH receptor; TRHR cells, fluo-8 calcium fluorescence, EC20 TRH enhancement; enhancement, % at 2 µM; AID 493056; P34981; 360,000 compounds, 0.66% hits; in the data active means enhancement above about 30%; further: 0% is about no effect
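TRHR-expressing cells loaded with fluo-8 calcium dye were read kinetically (ex 480/em 530) during compound addition, then stimulated with an EC20 of TRH (10 nM final). Enhancement of the Gq-mediated intracellular calcium response was scored.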
The depositor's hits bear a star; · = no result given; ! = not confirmed by another sample. Unless noted, no stated cut-off is given here; in the data, active means activation above about 30%; inactive means the rest.

SMILES | D1 antag | LDHA block | D1 agonist | TRHR agonist | D1 PAM | TRHR enhancer
COc1ccc(NC(=O)COc2cccc(C(F)(F)F)c2)cn1 | 1.6 | -2.2 | 0.5 | 0.5 | 0.1 | 23.0
Cc1ccc(N(CC(=O)N2CCN(c3cccc(C)c3C)CC2)S(=O)(=O)c2c(C)nn(C)c2C)cc1 | -43.5* | 6.6 | 3.1 | -1.1 | -0.5 | 0.3
COc1ccc(S(=O)(=O)N2CCCC(C(=O)O)C2)cc1 (stereo unspecified) | 2.1 | -4.3 | 0.1 | 0.2 | -1.8 | 0.7
CCN1CCN(C(=O)c2cc(S(=O)(=O)Nc3ccc(S(C)(=O)=O)cc3)ccc2Cl)CC1 | -47.2* | 0.4 | 1.4 | -0.4 | -4.7 | -21.2
COc1ccc(C)cc1NC(=O)Cn1nc2ccc(SC3CCCCC3)nn2c1=O | · | -7.9 | · | · | · | ·
CNC(=O)C1CC(=O)N/C(=N/N=C(\C)c2cccs2)S1 (stereo unspecified) | -31.5* | -4.7 | -0.2 | 0.0 | 0.5 | -1.2
C=CCSc1nnc(-c2cc3c(-c4ccccc4)nn(C)c3s2)n1C | -45.5* | 1.0 | 2.1 | -0.3 | -1.4 | 2.5
COc1ccc(C2N3CC4(C)CN2CC(C)(C3)C4O)cc1OC (stereo unspecified) | -4.8 | -3.1 | 4.2 | -0.2 | -7.2 | 31.0*
Cc1cccc(NC(=O)CSc2nc(-c3cccs3)nc3cc(=O)[nH]n23)c1 | -3.9 | -8.8 | 2.0 | 0.0 | 2.0 | -4.3
O=C(O)c1nn(-c2cccc(Cl)c2)c(=O)cc1O | -44.5* | 3.4 | 0.5 | 0.5 | -4.2 | 1.8
Cc1ccc(NC(=O)CN(C)C(=O)CN2CCCC(C(F)(F)F)C2)cc1 (stereo unspecified) | · | 0.7 | · | · | · | ·
O=c1cc(CSc2n[nH]c(-c3ccccc3)n2)nc2sc3c(n12)CCCC3 | · | -4.4 | · | · | · | ·
CN1CCN(c2ccc(C(F)(F)F)cc2NC(=O)Nc2ccccc2)CC1 | -7.2 | 1.0 | 72.9* | 0.0 | -5.8 | -3.4
Cc1ccc(C(=O)COC(=O)CNC(=O)C(c2ccccc2)c2ccccc2)cc1[N+](=O)[O-] | -2.7 | -2.4 | 2.5 | 0.2 | 7.1 | -19.7
CCCCN1C2CCCC1CC(NC(=O)C1CCCCC1)C2 (stereo unspecified) | -54.7* | -6.6 | 0.8 | 0.0 | -3.4 | 1.7
CC(/C=N/Nc1nc2ccccc2[nH]1)=C\c1ccccc1 | -41.8* | -8.1 | 0.2 | -0.1 | -6.8 | -4.2
O=C(O)/C=C/C(=O)NNC(=O)c1ccccc1Br | -40.6* | -4.9 | -1.4 | 0.1 | -8.5 | -3.0
COc1ccc(OCCSc2ncccn2)cc1 | -5.7 | -4.4 | 1.8 | -0.5 | 1.3 | 30.5*
